# Screens from PubChem BioAssay.
# Pf Dd2 growth – qHTS Primary assay for Inhibitors of Plasmodium falciparum Dd2 growth in vitro. P. falciparum Dd2 growth, SYBR Green, 72 h. Potency, µM (highest dose often 28.9 µM), hits mostly inhibitors. 120,000 compounds, 4.3% hits. AID 1347417, 2020; active = well fitted inhibition curve with a large enough effect; note: nearly all actives have a fitted effect of over 65% in size
#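 Readout: SYBR Green fluorescence, 485 nm excitation, 535 nm emission, after ~16 h lysis at 37C. Before that, Dd2-infected red cells (2.5% hematocrit) grew 72 h with compound, 29 uM top final concentration.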
# Numbers stand for hits; n = inactive. This is one part of a sample in which hits are shown more often than they occur.
SMILES,Pf Dd2 growth
COCCN1C(=O)c2ccccc2C(C(=O)NCCC(C)C)C12CCCC2 (stereo unspecified),n
Cc1ccc(Cn2c(SCc3ccc(C(=O)N4CCCCCC4)cc3)nc3ccncc32)cc1,11µM
COc1ccc(CNC(=O)[C@@H]2Cc3cn(CC4CC4)c4cccc(c34)[C@H](CC(C)C)N2)cc1,n
C[C@H]1[C@@H]2[C@H]3OC(=O)[C@@H](C)[C@@H]3CC[C@@]2(C)CC[C@@H]1NC(=O)Nc1cccc(F)c1,n
Cc1ccccc1C(=O)N1CCC(C(=O)Nc2ccc(F)cc2F)CC1,n
Cc1ccc(Cn2cc(-c3ccncc3)cc2C(=O)N2CCN(C)CC2)cc1,6.3µM
Cc1sc2c(c1C)c(=O)n(CCc1ccccc1)c(=O)n2Cc1ccccc1Cl,n
Cc1cccc(OCCc2noc(C3CCN(C(=O)c4cc(C)nn4C)C3)n2)c1 (stereo unspecified),n
CNC(=O)c1cccc(-c2cnc(Nc3ccc(Cl)cn3)c3c2CCO3)c1,n
COCCNC(=O)[C@@H]1C[C@H](Oc2ccccc2)CN1C(=O)CCc1nc2ccccc2[nH]1,n
Cc1ccc(-n2c(-c3ccco3)nc3c(cnn3-c3ccc(C)cc3)c2=O)cc1,11µM
Cn1c(SCc2ccc(F)cc2)nc2ccc(C(=O)NCc3cccc(Cl)c3)cc21,10µM
c1ccc2c(Cc3nnc([C@H]4CCN(CC5CC5)C4)o3)c[nH]c2c1,n
COc1ccc(CN2CCc3nc(C(C)C)nc(-c4ccc(O)cc4)c3CC2)cc1,2.24µM
O=C1NCc2ccccc2CC12CCN(Cc1ccccc1)CC2,n
CSc1cccc(NC(=O)Cn2cccc2-c2nc(-c3ccc4c(c3)OCO4)no2)c1,n
Cc1ccccc1[C@H]1C[C@@H](O)[C@@H](O)[C@@H]1NC(=O)c1cncnc1,n
COc1cc2c(cc1CN1CCC3(CCCNC3)C1)OCCCO2 (stereo unspecified),n
O=C(c1nnn2c1COC(c1ccccc1)C2)N1CCN(C(=O)c2cccc3[nH]ccc23)CC1 (stereo unspecified),n
c1cncc(-c2cnc([C@@H]3COCCN3Cc3ncc[nH]3)[nH]2)c1,n
O=C(Nc1cccc(C(F)(F)F)c1)c1ccc2snnc2c1,n
CC(C)C1CN(C(=O)C(=O)c2ccco2)CCC(=O)N1CC1CC1 (stereo unspecified),n
COc1cc(-c2nc(CN3CCSCC3)c(C)o2)ccc1F,n
COc1cccc(C2Cn3nnc(-c4nc(-c5ccc(OC(C)C)cc5)no4)c3CO2)c1 (stereo unspecified),n
CN1C(=O)C2(CCN(C(=O)CCC3CCCC3)CC2)c2ccccc21,5.6µM
SMILES,Pf Dd2 growth
COCCC(=O)N1CCC2(CC1)C(=O)N(C)c1ccccc12,n
O=C(CN1C(=O)C2(SCC(=O)N2c2cccc(Cl)c2)c2ccccc21)NCc1ccccc1 (stereo unspecified),11.2µM
COc1cccc(C(=O)N2CC(C(=O)NCCc3ccncc3)C3(CCOCC3)C2)c1 (stereo unspecified),n
CCn1cc(S(=O)(=O)c2cc(C)cc(C)c2)c(=O)c2cc(F)c(N3CCC(C)CC3)cc21,n
CN1CC(=O)N(C2CCCNC2)Cc2c1ncnc2N1CCN(CC2CCCCC2)CC1 (stereo unspecified),n
Cn1cc(CN2C[C@H](O)C[C@H]2c2nc(-c3cccc([N+](=O)[O-])c3)no2)c2ccccc21,n
O=C1N[C@H](CCC(=O)N2CCN(CCc3ccccn3)CC2)C(=O)Nc2ccccc21,n
CN(CC1(C)CCOCC1)C(=O)c1ccc2cc[nH]c2c1,n
CN(CCc1ccccn1)C(=O)[C@@]12CCCC[C@H]1N(C)C(=O)CC2,n
O=C(CCc1nc2ccccc2[nH]1)N1CCN(C(=O)N2CC3CC(C2)[C@H]2CCCC(=O)N2C3)CC1 (stereo partly specified),n
O=C(CCC1CCCN(Cc2cnc(-c3ccccc3)s2)C1)Nc1ccccc1F (stereo unspecified),14.1µM
COCc1cc(C[C@@H]2CC[C@H](O)[C@@H](CNC3CCN(C)CC3)O2)no1,n
COc1ccc(Nc2ncc(-c3ccccc3OC)c3c2OCC3)cc1,n
O=C(NCc1nnc2n1C(C(=O)NCc1ccc(F)cc1)CC2)c1ccc(Cl)cc1Cl (stereo unspecified),n
Cc1ccc(-c2nccc(N3CCC(O)C3)n2)c(C)c1 (stereo unspecified),n
c1ccc(CC2=NOC3(CCCN(Cc4ccns4)C3)C2)cc1 (stereo unspecified),6.3µM
Cc1ccc(C)c(Cn2c3ccccc3c3cnn(CC(=O)NC(C)c4ccccc4)c(=O)c32)c1 (stereo unspecified),n
COc1ccc(-c2nc3n(n2)C(=O)CC(c2ccc(Cl)cc2)S3)cc1 (stereo unspecified),n
CCOC(=O)c1c(C)[nH]c(CCC(=O)NCc2ccc(F)cc2)c1C,n
Cc1cnc(CC2CCN(C(=O)CC3CCCC3)CC2)n1Cc1ccc(F)cc1,3.2µM
CCOC(=O)c1ccc(N2C(=O)c3n[nH]c(-c4cccs4)c3C2c2ccc(C(C)(C)C)cc2)cc1 (stereo unspecified),7.08µM
Cc1ccc(CN2C(=O)[C@@H]3C[C@@H](O)CN3C3(CN(CC(C)C)C3)C2=O)o1,n
O=C(O)c1cccc([S+](=O)([O-])N2CC(CNC(=O)c3ccccc3)C3(CN(c4ccccc4)C3)C2)c1 (stereo unspecified),n
CCOc1ccc(CC(=O)NCCc2sc3nc(-c4ccc(OC)cc4)nn3c2C)cc1,n
COCCn1ncc(N2CCCC(CC(=O)NCCN3CCOCC3)C2)cc1=O (stereo unspecified),n
SMILES,Pf Dd2 growth
CCC(C)NC(=O)C(NC(=O)c1ccc(C)cc1)C1CCN(C(=O)c2ccc(F)cc2)CC1 (stereo unspecified),n
CNC(=O)CCn1ncc2cc(OC3CCc4cccc(-c5ccnc(C)c5)c43)ccc21 (stereo unspecified),n
COc1ccc(C(=O)N2CCCC(Cc3noc(-c4cnccn4)n3)C2)cc1 (stereo unspecified),n
COc1ccc(CN2CCN(c3nc4ccccc4o3)CC2CCO)c(F)c1 (stereo unspecified),n
Cc1cccc(Nc2nc(N)nc(CN3CC[C@@H](N)[C@H](O)C3)n2)c1,n
COc1cccc(CN2CCCC(N3CCN(c4cccc(C(F)(F)F)c4)CC3)C2)c1O (stereo unspecified),0.4µM
OCC1(Cc2ccccc2)CCN(Cc2ccccc2-c2ccco2)CC1,8.9µM
COCCOc1ccc2c(n1)CCN(C(=O)Cc1ccccc1C)C2,n
CCOc1ccc(C(=O)c2cn(Cc3ccc(OC)cc3)c3cc(OC)c(OC)cc3c2=O)cc1,10µM
Cc1cc(C)cc(Nc2nc3c(S(=O)(=O)c4cccc(Cl)c4)nnn3c3ccsc23)c1,n
CC(C)(C)OC(=O)N1CCC(c2c(C(=O)N3CCN(c4ccccn4)CC3)cnn2-c2ccccc2)CC1,n
N#Cc1cccc(C(=O)N2C[C@@H](CO)[C@H](c3ccccn3)C2)c1,n
O=C(Nc1ccc(F)c(Cl)c1)C1CCN(C(=O)c2ncn3c2COC(c2ccccc2)C3)CC1 (stereo unspecified),n
Cc1cc(C)n(CC(=O)N[C@@H]2CN(Cc3ccccn3)C[C@H]2CN(C)C)n1,n
c1csc(-c2nc3nccc(-c4ccncc4)n3n2)c1,n
CS(=O)(=O)c1ncc(Cl)c(C(=O)Nc2c(C(=O)Nc3ccccc3)oc3ccccc23)n1,n
